The target of one test is T1, Aspartate--tRNA(Asp/Asn) ligase (Mycobacterium tuberculosis (strain ATCC 25618 / H37Rv)) (UniProt P9WFW3). Also: in the data most compounds retested in dose-response had high values.
T1 sequence (whole entry): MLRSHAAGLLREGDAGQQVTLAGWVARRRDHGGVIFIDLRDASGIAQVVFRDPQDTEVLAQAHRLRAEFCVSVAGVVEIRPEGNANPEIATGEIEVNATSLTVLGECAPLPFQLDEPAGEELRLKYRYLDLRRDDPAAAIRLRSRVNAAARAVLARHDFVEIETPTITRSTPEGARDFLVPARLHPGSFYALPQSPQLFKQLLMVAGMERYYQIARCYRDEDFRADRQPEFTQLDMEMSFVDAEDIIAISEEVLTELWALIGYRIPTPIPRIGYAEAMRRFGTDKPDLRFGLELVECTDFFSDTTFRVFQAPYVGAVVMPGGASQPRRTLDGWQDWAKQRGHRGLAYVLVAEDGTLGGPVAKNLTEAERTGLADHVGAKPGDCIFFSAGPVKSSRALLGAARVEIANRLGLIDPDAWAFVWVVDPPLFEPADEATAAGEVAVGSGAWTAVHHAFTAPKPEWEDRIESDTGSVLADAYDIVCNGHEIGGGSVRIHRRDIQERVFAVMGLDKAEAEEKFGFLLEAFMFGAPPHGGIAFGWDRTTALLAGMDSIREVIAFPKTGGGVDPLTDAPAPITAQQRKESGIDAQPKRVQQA
In words: Assay for Asp RNA synthetase-1 from Mycobacterium tuberculosis. It counts as functional. Further details: scale not given: direction of the effect not stated beside the values. The conditions noted are these: 30 µM.
As for `CCc1nc(C2CCCN(C(=O)c3cn(C)nc3C)C2)no1` (stereo not given), the Percent Effect was -7.17%.

With `Cc1ccc(-c2nc(CN3CCC(C(=O)N(C)C)CC3)cs2)o1`, the Percent Effect amounted to 4.21%.

`CN(C)Cc1ccc(C2CCCCN2C(=O)c2cc(C3CC3)n[nH]2)cc1` (stereo not given): the Percent Effect was -1.82%.

Consider `COCCC(=O)N1CCN(C)c2ncccc2C1`, for which the Percent Effect stood at 4.52%.

On to `CN(C)C(=O)CC1CC2(CCN(c3ncccn3)CC2)c2ccccc21` (stereo not given), for which the Percent Effect came out at 2.97%.

As for `CS(=O)(=O)NCC1CCCN(C(=O)Nc2cccnc2N2CCCC2)C1` (stereo not given), the Percent Effect is 6.08%.

Consider `O=C(c1cccc(Cl)c1)N1CCCn2c(CN3CCCCC3)nnc2C1`, for which the Percent Effect was -2.93%.

Turning to `COc1cccc(OC)c1CN1CCC2(CC(Nc3ccncn3)C2)C1` (stereo not given), the Percent Effect was 3.04%.

Regarding `Cc1ccc(N2CCCC(NCC(=O)NC3CCOCC3)C2)nn1` (stereo not given), the Percent Effect turned out to be 5.08%.

In the case of `Cc1cc(C(C)C(=O)N2CCCN(Cc3cscn3)CC2)c(C)o1` (stereo not given), the Percent Effect was -4.75%.

For the compound `CC(C)(C)c1ccn(C2(C(=O)O)CCN(c3nccc(N)n3)CC2)n1`, the Percent Effect is 3.12%.

`Cc1cc(C(=O)N2CCCCC2C)ccc1NCCCO` (stereo not given): the Percent Effect is -5.49%.

As to `O=C(C1CC1)N1CCC(c2nc(O)c3c(n2)CCN(C2CCCC2)C3)C1` (stereo not given), the Percent Effect is -2.25%.

In the case of `CC(=O)N(C)CC(=O)Nc1cccc(N2CCN(CC3CC3)CC2)c1`, the Percent Effect amounted to 7.12%.

On to `Cn1ccnc1CN1CCCC(Cc2ccccn2)C1` (stereo not given), for which the Percent Effect is -2.49%.

Take `Cc1ccc(-n2nnc(C(=O)Nc3cc(C)nn3C)c2C2CC2)cc1`: the Percent Effect is -2.8%.

On to `O=C(C1CCCc2[nH]ncc21)N1CCCCCC1` (stereo not given), for which the Percent Effect is -0.324%.

For the compound `Cc1ccc(CNC(=O)CN2C=Nc3ccccc3S2(=O)=O)s1`, the Percent Effect was -0.759%.

In the case of `CN(Cc1cn2c(n1)CN(C(=O)CC1CC1)CC2)Cc1ccco1`, the Percent Effect was -0.868%.

In the case of `Cc1ccsc1[C@@H]1CCN(C(=O)c2cc3ccccc3[nH]2)C[C@H]1O`, the Percent Effect was -0.724%.

As for `CNC(=O)C1Cn2ccnc2C2(CCN(Cc3cccnc3)CC2)O1` (stereo not given), the Percent Effect is -0.0764%.

Take `COc1ccc(C(=O)N2CCCC2c2ccco2)cc1OC` (stereo not given): the Percent Effect is -3.37%.

Regarding `O=C(O)CC1CN(Cc2ccccc2)CCO1` (stereo not given), the Percent Effect is -0.183%.

Consider `Cc1cnn(CCNCc2csc(-c3ccc(F)cc3)n2)c1`, for which the Percent Effect is -1.03%.

On to `O=C(NCC1CC1)[C@H]1C[C@H]2OCC[C@H]2N(Cc2ccsc2)C1`, for which the Percent Effect is 4.96%.

For `Cc1ccc(CN2CCc3ncnc(C4CCOC4)c3CC2)s1` (stereo not given), the Percent Effect turned out to be 1.05%.

Turning to `CCOc1nnc(CN(C)CC2CCCN2c2cccnn2)s1` (stereo not given), the Percent Effect was -1.14%.

`Cn1cc(CN2CCn3cc(CNC(=O)c4cccn4C)nc3C2)cn1`: the Percent Effect came to 2.49%.

Consider `Cc1nc(CN2CCOC(CNc3cccnn3)C2)oc1C` (stereo not given), for which the Percent Effect is -4%.

`CN(C)CCN(Cc1cccc(C(F)(F)F)c1)C(=O)c1cc[nH]n1`: the Percent Effect stood at 0.947%.

Take `Cc1nn(CC(=O)N2CCC(Nc3cccnn3)CC2)c(C)c1Cl`: the Percent Effect is -1.63%.

In the case of `CC(NC(=O)Cc1cccs1)c1nnc2n1CCCCC2` (stereo not given), the Percent Effect is -4.69%.

As for `CC(=O)NCC(=O)N1Cc2nccn2CC(Cn2cccn2)C1` (stereo not given), the Percent Effect is -1.48%.

In the case of `CC(=O)N1CCCC1c1ccc(C(=O)N2CCOCC2)s1` (stereo not given), the Percent Effect was 2.33%.

Consider `O=C(c1cnccn1)N1CCc2ncnc(-c3cccnc3)c2CC1`, for which the Percent Effect is -2.48%.

For the compound `Cc1nc[nH]c1CN1CCN(C(=O)c2cccs2)[C@H]2CS(=O)(=O)C[C@H]21`, the Percent Effect was -4.62%.

Regarding `O=C(CCNC(=O)C1CCCC1)NCc1ccccc1Cn1cncn1`, the Percent Effect was 2.64%.

As to `COC(=O)CN(C)C1CCc2ccccc21` (stereo not given), the Percent Effect is -6.57%.

For the compound `CN1CCN(C(=O)c2ccc(=O)n(C)c2)c2ccccc21`, the Percent Effect was -7.61%.

As for `O=C(CCC1CC1)N1C[C@@H](CN2CCCC2)[C@@H](CO)C1`, the Percent Effect amounted to 0.505%.

For another test, the target named is Shiga toxin 2 (Escherichia coli O157:H7) (UniProt P09385+P09386). In words: E. coli 0.157:H7 Shiga Toxin SOP - stx2 screening assay. The conditions noted are these: 30 µM. It counts as functional. Set-up: scale not given: direction of the effect not stated beside the values.
For `CCc1nc(C2CCCN(C(=O)c3cn(C)nc3C)C2)no1` (stereo not given), the Percent Effect is -20.7%.

For `Cc1ccc(-c2nc(CN3CCC(C(=O)N(C)C)CC3)cs2)o1`, the Percent Effect was -24.2%.

For the compound `CN(C)Cc1ccc(C2CCCCN2C(=O)c2cc(C3CC3)n[nH]2)cc1` (stereo not given), the Percent Effect stood at 2.95%.

Consider `COCCC(=O)N1CCN(C)c2ncccc2C1`, for which the Percent Effect is -19.6%.

As for `CN(C)C(=O)CC1CC2(CCN(c3ncccn3)CC2)c2ccccc21` (stereo not given), the Percent Effect was -6.02%.

On to `CS(=O)(=O)NCC1CCCN(C(=O)Nc2cccnc2N2CCCC2)C1` (stereo not given), for which the Percent Effect is -16.6%.

For `O=C(c1cccc(Cl)c1)N1CCCn2c(CN3CCCCC3)nnc2C1`, the Percent Effect was -13.3%.

Regarding `COc1cccc(OC)c1CN1CCC2(CC(Nc3ccncn3)C2)C1` (stereo not given), the Percent Effect was 0.472%.

With `Cc1ccc(N2CCCC(NCC(=O)NC3CCOCC3)C2)nn1` (stereo not given), the Percent Effect is -27.9%.

For `Cc1cc(C(C)C(=O)N2CCCN(Cc3cscn3)CC2)c(C)o1` (stereo not given), the Percent Effect amounted to 19.4%.

Take `CC(C)(C)c1ccn(C2(C(=O)O)CCN(c3nccc(N)n3)CC2)n1`: the Percent Effect was -19.9%.

Regarding `Cc1cc(C(=O)N2CCCCC2C)ccc1NCCCO` (stereo not given), the Percent Effect came to 11.1%.

For the compound `O=C(C1CC1)N1CCC(c2nc(O)c3c(n2)CCN(C2CCCC2)C3)C1` (stereo not given), the Percent Effect is -11.5%.

Turning to `CC(=O)N(C)CC(=O)Nc1cccc(N2CCN(CC3CC3)CC2)c1`, the Percent Effect is -14.8%.

`Cn1ccnc1CN1CCCC(Cc2ccccn2)C1` (stereo not given): the Percent Effect was -6.98%.

Regarding `Cc1ccc(-n2nnc(C(=O)Nc3cc(C)nn3C)c2C2CC2)cc1`, the Percent Effect came out at 34.4%.

`O=C(C1CCCc2[nH]ncc21)N1CCCCCC1` (stereo not given): the Percent Effect came to 1.51%.

In the case of `Cc1ccc(CNC(=O)CN2C=Nc3ccccc3S2(=O)=O)s1`, the Percent Effect was found to be 9.11%.

For the compound `CN(Cc1cn2c(n1)CN(C(=O)CC1CC1)CC2)Cc1ccco1`, the Percent Effect is -5.93%.

For `Cc1ccsc1[C@@H]1CCN(C(=O)c2cc3ccccc3[nH]2)C[C@H]1O`, the Percent Effect was -11.7%.

On to `CNC(=O)C1Cn2ccnc2C2(CCN(Cc3cccnc3)CC2)O1` (stereo not given), for which the Percent Effect came to 3.87%.

As for `COc1ccc(C(=O)N2CCCC2c2ccco2)cc1OC` (stereo not given), the Percent Effect is -11.3%.

As for `O=C(O)CC1CN(Cc2ccccc2)CCO1` (stereo not given), the Percent Effect was -5.59%.

Consider `Cc1cnn(CCNCc2csc(-c3ccc(F)cc3)n2)c1`, for which the Percent Effect amounted to 13.4%.

As for `O=C(NCC1CC1)[C@H]1C[C@H]2OCC[C@H]2N(Cc2ccsc2)C1`, the Percent Effect is 13.4%.

For `Cc1ccc(CN2CCc3ncnc(C4CCOC4)c3CC2)s1` (stereo not given), the Percent Effect is -15.3%.

Consider `CCOc1nnc(CN(C)CC2CCCN2c2cccnn2)s1` (stereo not given), for which the Percent Effect was -14.4%.

For `Cn1cc(CN2CCn3cc(CNC(=O)c4cccn4C)nc3C2)cn1`, the Percent Effect was -19.5%.

`Cc1nc(CN2CCOC(CNc3cccnn3)C2)oc1C` (stereo not given): the Percent Effect amounted to 0.662%.

On to `CN(C)CCN(Cc1cccc(C(F)(F)F)c1)C(=O)c1cc[nH]n1`, for which the Percent Effect was -18.8%.

For `Cc1nn(CC(=O)N2CCC(Nc3cccnn3)CC2)c(C)c1Cl`, the Percent Effect was -23.6%.

`CC(NC(=O)Cc1cccs1)c1nnc2n1CCCCC2` (stereo not given): the Percent Effect came out at 5.32%.

Regarding `CC(=O)NCC(=O)N1Cc2nccn2CC(Cn2cccn2)C1` (stereo not given), the Percent Effect is 0.581%.

With `CC(=O)N1CCCC1c1ccc(C(=O)N2CCOCC2)s1` (stereo not given), the Percent Effect was -18.8%.

Consider `O=C(c1cnccn1)N1CCc2ncnc(-c3cccnc3)c2CC1`, for which the Percent Effect was -12.4%.

As for `Cc1nc[nH]c1CN1CCN(C(=O)c2cccs2)[C@H]2CS(=O)(=O)C[C@H]21`, the Percent Effect was 10%.

As for `O=C(CCNC(=O)C1CCCC1)NCc1ccccc1Cn1cncn1`, the Percent Effect was 29.7%.

`COC(=O)CN(C)C1CCc2ccccc21` (stereo not given): the Percent Effect turned out to be 28.1%.

As to `CN1CCN(C(=O)c2ccc(=O)n(C)c2)c2ccccc21`, the Percent Effect was -16.6%.

For `O=C(CCC1CC1)N1C[C@@H](CN2CCCC2)[C@@H](CO)C1`, the Percent Effect was -35.6%.

(Values after ChEMBL document CHEMBL3988442, “University of Dundee, Small-Polar-MMV Screening Library” (2021).)
